Laboratory results as given in PubChem BioAssay AID588590 (National Center for Advancing Translational Sciences (NCATS), 2011).
In all, about 390,000 compounds went through this assay and about 4,000 (1%) were called active. Another 7% or so got no clear call; they are omitted. Shown is part of a subset that was picked to be rich in actives. Unmarked numbers belong to inactive results. Calls follow the shape of the dose curve; as a rule, active = well fitted inhibition curve with a large enough effect; inconclusive = small, poorly fitted or top-dose-only effect, or another doubt; inactive = no such curve, though single readings can be large or run the other way.

molecular target: DNA polymerase iota (Homo sapiens) (UniProt Q9UNA4); experiment: qHTS for Inhibitors of Polymerase Iota; conditions: Pol iota fluorescent replication assay, 10 min; series mostly up to 115 µM; activity, negative = inhibition: at the top concentration
Sequence (Q9UNA4 whole entry, looked up): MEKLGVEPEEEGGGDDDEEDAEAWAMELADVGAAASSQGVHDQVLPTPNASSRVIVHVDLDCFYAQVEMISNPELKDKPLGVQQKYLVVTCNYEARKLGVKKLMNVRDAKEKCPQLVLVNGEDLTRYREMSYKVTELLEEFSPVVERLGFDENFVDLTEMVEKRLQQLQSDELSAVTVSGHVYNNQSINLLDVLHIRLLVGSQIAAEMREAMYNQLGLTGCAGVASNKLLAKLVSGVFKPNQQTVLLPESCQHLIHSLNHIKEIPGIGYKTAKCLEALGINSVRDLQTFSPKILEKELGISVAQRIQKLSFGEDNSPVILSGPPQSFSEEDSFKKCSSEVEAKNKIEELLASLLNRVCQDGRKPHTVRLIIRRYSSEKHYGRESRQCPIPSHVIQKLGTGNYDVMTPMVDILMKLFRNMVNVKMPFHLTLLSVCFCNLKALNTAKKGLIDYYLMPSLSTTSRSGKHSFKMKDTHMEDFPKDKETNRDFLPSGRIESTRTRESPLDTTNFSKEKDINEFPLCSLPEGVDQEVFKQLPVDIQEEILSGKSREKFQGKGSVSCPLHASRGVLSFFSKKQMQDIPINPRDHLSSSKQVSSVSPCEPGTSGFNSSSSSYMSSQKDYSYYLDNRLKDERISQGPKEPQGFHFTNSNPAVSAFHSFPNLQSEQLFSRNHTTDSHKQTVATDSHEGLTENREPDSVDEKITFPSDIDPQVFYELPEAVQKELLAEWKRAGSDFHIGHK
How it was run: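 Fluorescent replication assay read twice, at 0 min and 10 min after adding 50 nM (final) substrate. Enzyme (10 nM) and compounds were first incubated 15 min at room temperature; enzyme-free buffer wells were negative controls.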
Potency is read from the fitted curve at half-maximal effect.

Compound	activity, negative = inhibition [%]	Potency
Cc1ccc(CCNC(=O)c2ccc(CNS(=O)(=O)c3ccc(C)cc3)cc2)cc1	3	–
CC(C)c1ccc2c(c1)c(SC(C)(C)C)c(CC(C)(C)C(=O)O)n2Cc1ccc(Cl)cc1	–	28.2 µM (active)
CCNC(=O)CC1C(=O)N(c2ccc(F)cc2)C(=O)N1Cc1ccc(C)cc1 (configuration not stated)	23.2	–
COc1ccc(N2CCN(Cc3nc4c(c(=O)[nH]c(=O)n4C)n3Cc3ccc(Cl)cc3)CC2)cc1	25.9	–
O=C(Nc1ccc(Cl)cc1)c1cnn2c1NC(=C1CC1)C=C2C(F)F	2.31	–
CC(C)n1cnc2c(NCc3ccccc3)cc(OCC3CCN(C)CC3)cc21	–	3.16 µM (active)
Cn1c(CC(=O)NNC(=O)c2ccccc2F)nc2ccccc21	–	70.8 µM (active)
CN(C)CCNC(=O)c1ccc(Cl)c2cc3ccccc3nc12	–	89.1 µM (active)
Cc1ccc(CN2C(=O)SC(Nc3ccccc3)C2=O)cc1 (configuration not stated)	-9.14	–
CN(CCC#N)c1ccc(C=O)cc1	1.08	–
CCc1nnc(NC(=O)c2ccc(S(=O)(=O)NC3CCCCC3)cc2)s1	4.68	–
Cn1c(=O)sc2cc(NS(=O)(=O)c3ccc(C(C)(C)C)cc3)ccc21	20.1	–
Cc1ccc(-n2ncc3c(=O)n(Cc4cccc(C(F)(F)F)c4)cnc32)cc1C	2.4	–
O=C(CN1C(=O)CCn2nc(-c3ccccc3)cc21)NCc1ccccc1	15.2	–
COc1ccc(NC(=O)C2CCN(c3ccc(Sc4ccc(C)cc4)nn3)CC2)c(OC)c1	7.33	–
Cc1ccc(-n2ncc3c(=O)n(-c4ccc(C)c(C)c4)c(-c4ccco4)nc32)cc1	24.7	–
Cc1cc2nn(-c3ccc(Cl)cc3)nc2cc1NC(=O)C(C)C	-5.65	–
CCCCNC(=O)Cn1c(SCc2cccc(Cl)c2)nc2ccncc21	24.8	–
CN(CC(=O)Nc1ccccc1F)S(=O)(=O)c1ccc2c(c1)c(=O)n(C)c(=O)n2C	-9.64	–
CCOC(=O)N1CCC(N2Cc3cccc(C(=O)Nc4ccc(S(=O)(=O)N(CC)CC)cc4)c3C2=O)CC1	–	79.4 µM (active)
Cc1c(CCO)sc[n+]1CC(=O)c1ccc2ccccc2c1	5.31	–
Cc1ccc(Nc2c(-c3ccc(C)cc3)nc3cnccn23)cc1	9.48	–
CC(C)CCNC(=O)c1ccc2c(Cl)c3c(nc2c1)CCC3	107	–
Cc1cc(C(=O)Nc2ccc(C)c(S(=O)(=O)N3CCOCC3)c2)c2ccccc2n1	30.7	–

Compound	activity, negative = inhibition [%]	Potency
CCc1ccc(NC(=O)CN2C(=O)CSC2=O)cc1	-2.66	–
CCOc1ccc(NC(=O)c2ncoc2-c2ccco2)cc1	2.03	–
COc1ccc2[nH]c(=O)c(CNc3ccc(C)c(C)c3)cc2c1	6.15	–
Cc1ccc(NC(=O)Cn2cnc3nc4c(cc3c2=O)CCCC4)cc1Cl	-12.5	–
CCN1CCN(CCCNC(=O)c2ccc3c(c2)sc2nc(-c4ccc(OC)cc4)cn23)CC1	21.9	–
COc1ccccc1CNc1nc2ccc(Cl)cc2n2cnnc12	2.76	–
COc1ccccc1NC(=O)C1=C(C)Nc2ncnn2C1c1sccc1C (configuration not stated)	-10.5	–
Fc1ccc(CN2CCc3nc(Nc4ccccc4)ncc3C2)cc1F	8.9	–
CSC1=N/C(=C\C=C\c2cccs2)C(=O)S1	–	15.8 µM (active)
CCOC(=O)C1CCC(CN(Cc2ccc(OC)cc2)S(=O)(=O)c2ccc(F)c(C(=O)Nc3cc(C)ccc3C)c2)CC1 (configuration not stated)	-12.9	–
COc1ccc(Cl)cc1-n1c(CCC(=O)O)ccc1-c1ccc(C)cc1	-8.96	–
CCOC(=O)c1[nH]c(C)c(CCC(=O)N2CCN(c3ccccc3)CC2)c1C	17.9	–
Cc1ccccc1NC(=O)Cn1c(=O)n(CCc2ccccc2)c(=O)c2ccccc21	23.8	–
COC(=O)c1ccccc1NC(=O)Cn1c(=O)n(-c2cccc(C(F)(F)F)c2)c(=O)c2c(C)c(C)sc21	-4.45	–
COc1ccc(Nc2cc(C(=O)NCCCN(C)c3ccccc3)c3ccccc3n2)c(OC)c1	-12.6	–
O=C(COc1ccccc1C(=O)Nc1ccccc1)Nc1cccc(F)c1	3.23	–
CCOc1ccc(/C=C(\C#N)c2nc3ccccc3c(=O)[nH]2)cc1OC	17.8	–
O=C1Nc2ccc([N+](=O)[O-])cc2C1=Nc1cccc(CO)c1	–	7.94 µM (active)
O=C(N/N=C/c1ccco1)c1ccc(C(=O)N/N=C/c2ccco2)o1	–	50.1 µM (active)
CN(c1ccccc1)S(=O)(=O)c1ccc(Cl)c(C(=O)OCC(=O)NCc2ccco2)c1	–	44.7 µM (active)
CC(C)(C)OC(=O)N1CCC(c2c(C(=O)Nc3ccc4c(c3)OCO4)cnn2-c2ccccc2)CC1	16.7	–
c1ccc(CSc2nnc(-c3ccco3)c(-c3ccco3)n2)cc1	–	7.94 µM (active)
O=C1COc2c1ccc(O)c2O	–	17.8 µM (active)
